{
  "source": "PubChem BioAssay (Tox21)",
  "note": "Inconclusive results are not listed. Unmarked numbers belong to inactive results. Activity calls are given as the source filed them. The call rests on the fitted dose curve; in most records, active means well fitted cell-killing curve with a large enough effect in the repeat runs; inconclusive means weak or mixed curves, or effect the other way; inactive means flat fitted curve, though single readings scatter. On the % scale 0 is the no-effect control and ±100 the full control effect; potency means the concentration at half of the fitted maximal effect.",
  "data": [
    {"assay": "qHTS assay to identify small molecule agonists of the androgen receptor (AR) signaling pathway in the presence of an antagonist - cell viability counter screen (AID 1259379); further: nearly all actives have a fitted effect of over 25% in size;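 on activity change, negative = cytotoxicity: MDA-kb2 human breast cancer cells carrying an MMTV luciferase reporter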", "details": "MDA-kb2 viability, CellTiter-Fluor, 16 h; series mostly up to 92.4 µM; activity change, negative = cytotoxicity: at the top concentration", "procedure,_shortened": "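MDA-kb2 human breast carcinoma cells (stable MMTV-luciferase, AR/GR responsive) were seeded 3,000 cells/well, pre-incubated 5 hr at 37C without CO2, then given 3.0uM nilutamide and compounds at 15 concentrations for 16 hr. Viability was read by CellTiter-Fluor fluorescence.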", "values": [
      {"molecule": "C[N+]1(C)CCC(=C(c2ccccc2)c2ccccc2)CC1", "activity change, negative = cytotoxicity": "1.66% [at 42.5 µM]"},
      {"molecule": "CC[C@@H]([C@H](C)O)n1ncn(-c2ccc(N3CCN(c4ccc(OC[C@@H]5CO[C@@](Cn6cncn6)(c6ccc(F)cc6F)C5)cc4)CC3)cc2)c1=O", "Potency": "11.9 µM (active)"},
      {"molecule": "CCCCCC=CCC=CCCCCCCCC(=O)OCC", "activity change, negative = cytotoxicity": "0.4% [at 42.5 µM]"},
      {"molecule": "CN1Cc2cc(C(=O)N3CCC(C4CCNCC4)CC3)ccc2N[C@@H](CC(=O)O)C1=O", "activity change, negative = cytotoxicity": "0.0166% [at 42.5 µM]"},
      {"molecule": "Cc1cc(S(=O)(=O)O)ccc1N=Nc1c(O)ccc2ccccc12", "Potency": "30.6 µM (active)"},
      {"molecule": "Cc1ccccc1N1C(=O)c2cc(S(N)(=O)=O)c(Cl)cc2NC1C", "note": "(configuration not stated)", "activity change, negative = cytotoxicity": "2.32% [at 42.5 µM]"},
      {"molecule": "CCCCC(CC)C(=O)OCCOCCOCCOCCOC(=O)C(CC)CCCC", "note": "(configuration not stated)", "activity change, negative = cytotoxicity": "1.21%"},
      {"molecule": "CC[C@H](NC(=O)c1cc(F)ccc1NS(=O)(=O)c1cccc2cccnc12)c1ccccc1", "activity change, negative = cytotoxicity": "-11.6%"},
      {"molecule": "CC(C)(C)CC(C)(C)c1ccc(OCCO)cc1", "Potency": "30.5 µM (active)"},
      {"molecule": "CN1CCN(c2c(F)cc3c(=O)c(C(=O)O)cn4c3c2OCN4C)CC1", "activity change, negative = cytotoxicity": "0.471% [at 19 µM]"},
      {"molecule": "C=CC(=O)NCOCC(C)C", "activity change, negative = cytotoxicity": "0.378%"},
      {"molecule": "C1COCO1", "activity change, negative = cytotoxicity": "-0.082%"},
      {"molecule": "c1cnc2c(n1)CCCC2", "activity change, negative = cytotoxicity": "0.0071%"},
      {"molecule": "O=C(CCCCCCCCC#CI)Oc1ccccc1", "activity change, negative = cytotoxicity": "-2.96% [at 42.5 µM]"},
      {"molecule": "CO[C@@]12[C@H](COC(N)=O)C3=C(C(=O)C(C)=C(N)C3=O)N1C[C@@H]1N[C@@H]12", "activity change, negative = cytotoxicity": "-15.3% [at 42.5 µM]"},
      {"molecule": "CCCCCCCCCOC(C)=O", "activity change, negative = cytotoxicity": "0.506%"},
      {"molecule": "O=C(O)c1cccc(O)c1", "activity change, negative = cytotoxicity": "1.53%"},
      {"molecule": "CC(CCO)CCc1ccccc1", "note": "(configuration not stated)", "activity change, negative = cytotoxicity": "0.237%"},
      {"molecule": "Oc1cc(O)c(Cl)cc1Cl", "activity change, negative = cytotoxicity": "-0.796%"},
      {"molecule": "CCCCC(CC)COC(=O)COc1ccc(Cl)cc1C", "note": "(configuration not stated)", "activity change, negative = cytotoxicity": "0.582%"},
      {"molecule": "CC(=O)N(c1onc(C)c1C)S(=O)(=O)c1ccc(N)cc1", "activity change, negative = cytotoxicity": "2.02% [at 42.5 µM]"},
      {"molecule": "CC1(C)C(=O)N(Br)C(=O)N1Cl", "activity change, negative = cytotoxicity": "0.354%"},
      {"molecule": "O=C(/C=C/c1ccccc1)OCCCc1ccccc1", "activity change, negative = cytotoxicity": "4.48%"},
      {"molecule": "CCCOC(=O)c1ccc(C(=O)OCCC)nc1", "activity change, negative = cytotoxicity": "2.91%"},
      {"molecule": "Cc1ccc(/C=N/n2c(-c3ccccc3)csc2=S)cc1", "activity change, negative = cytotoxicity": "-7.61% [at 42.5 µM]"},
      {"molecule": "CC1(C)O[C@@H]2C[C@H]3[C@@H]4CCC5=CC(=O)C=C[C@]5(C)[C@H]4[C@@H](O)C[C@]3(C)[C@]2(C(=O)CO)O1", "activity change, negative = cytotoxicity": "-3.46% [at 42.5 µM]"},
      {"molecule": "O=C(Nc1ccccc1)Nc1ccccc1", "activity change, negative = cytotoxicity": "-5.89%"},
      {"molecule": "O=C1NCCN1", "activity change, negative = cytotoxicity": "1.6%"},
      {"molecule": "CCCC(=O)O[C@]1(C(=O)COC(=O)CC)CC[C@H]2[C@@H]3CCC4=CC(=O)CC[C@]4(C)[C@H]3[C@@H](O)C[C@@]21C", "activity change, negative = cytotoxicity": "0.279% [at 19 µM]"},
      {"molecule": "O=C(O)c1ccc(CO)o1", "activity change, negative = cytotoxicity": "1.81%"},
      {"molecule": "CCCCN(CCCC)CCCOC(=O)c1ccc(N)cc1", "activity change, negative = cytotoxicity": "-2.96% [at 42.5 µM]"},
      {"molecule": "CCOC(=O)c1ccccc1C", "activity change, negative = cytotoxicity": "-5.03%"},
      {"molecule": "CCCCCCOC(=O)C(C)C", "activity change, negative = cytotoxicity": "0.024%"},
      {"molecule": "CC1=C(C=O)C(C)(C)CCC1", "activity change, negative = cytotoxicity": "0.966%"},
      {"molecule": "CC(=O)OCC(=O)[C@@]12OC(C)(C)O[C@@H]1C[C@H]1[C@@H]3C[C@H](F)C4=CC(=O)C=C[C@]4(C)[C@@]3(F)[C@@H](O)C[C@@]12C", "activity change, negative = cytotoxicity": "4.43% [at 42.5 µM]"},
      {"molecule": "CC1CC(O)CC(C)(C)C1", "note": "(configuration not stated)", "activity change, negative = cytotoxicity": "2.85%"},
      {"molecule": "CN1CCCN=C1/C=C/c1cccs1", "activity change, negative = cytotoxicity": "4.3% [at 42.5 µM]"},
      {"molecule": "Cc1cc(OI)c(C(C)C)cc1-c1cc(C(C)C)c(OI)cc1C", "activity change, negative = cytotoxicity": "3.05% [at 42.5 µM]"},
      {"molecule": "NCC1CCCC(CN)C1", "note": "(configuration not stated)", "activity change, negative = cytotoxicity": "-2.33%"}
    ]},
    {"assay": "qHTS assay to identify small molecule agonists of the estrogen receptor beta (ER-beta) signaling pathway - cell viability counter screen (AID 1259380); further: nearly all actives have a fitted effect of over 30% in size", "details": "ER-beta-bla HEK293T viability, CellTiter-Glo luminescence, 16 h; series mostly up to 92.4 µM; activity change, negative = cytotoxicity: at the top concentration", "procedure,_shortened": "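ER-beta-UAS-bla HEK293T cells in medium with 2% charcoal-stripped FBS were preincubated 6 hr at 37C, dosed with compound in DMSO for 16 hr, then after the bla read, CellTiter-Glo was added for 30 min at room temperature; luminescence recorded.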", "values": [
      {"molecule": "C[N+]1(C)CCC(=C(c2ccccc2)c2ccccc2)CC1", "activity change, negative = cytotoxicity": "11.8% [at 42.5 µM]"},
      {"molecule": "CC[C@@H]([C@H](C)O)n1ncn(-c2ccc(N3CCN(c4ccc(OC[C@@H]5CO[C@@](Cn6cncn6)(c6ccc(F)cc6F)C5)cc4)CC3)cc2)c1=O", "Potency": "4.22 µM (active)"},
      {"molecule": "CCCCCC=CCC=CCCCCCCCC(=O)OCC", "Potency": "29.8 µM (active)"},
      {"molecule": "CN1Cc2cc(C(=O)N3CCC(C4CCNCC4)CC3)ccc2N[C@@H](CC(=O)O)C1=O", "activity change, negative = cytotoxicity": "5.21% [at 42.5 µM]"},
      {"molecule": "Cc1cc(S(=O)(=O)O)ccc1N=Nc1c(O)ccc2ccccc12", "activity change, negative = cytotoxicity": "-1.68%"},
      {"molecule": "Cc1ccccc1N1C(=O)c2cc(S(N)(=O)=O)c(Cl)cc2NC1C", "note": "(configuration not stated)", "activity change, negative = cytotoxicity": "1.39% [at 42.5 µM]"},
      {"molecule": "CC[C@H](NC(=O)c1cc(F)ccc1NS(=O)(=O)c1cccc2cccnc12)c1ccccc1", "Potency": "18.3 µM (active)"},
      {"molecule": "CN1CCN(c2c(F)cc3c(=O)c(C(=O)O)cn4c3c2OCN4C)CC1", "activity change, negative = cytotoxicity": "3.44% [at 19 µM]"},
      {"molecule": "C=CC(=O)NCOCC(C)C", "activity change, negative = cytotoxicity": "8.6%"},
      {"molecule": "C1COCO1", "activity change, negative = cytotoxicity": "0.538%"},
      {"molecule": "c1cnc2c(n1)CCCC2", "activity change, negative = cytotoxicity": "0.444%"},
      {"molecule": "O=C(CCCCCCCCC#CI)Oc1ccccc1", "activity change, negative = cytotoxicity": "3.01% [at 42.5 µM]"},
      {"molecule": "CO[C@@]12[C@H](COC(N)=O)C3=C(C(=O)C(C)=C(N)C3=O)N1C[C@@H]1N[C@@H]12", "activity change, negative = cytotoxicity": "-1.04% [at 42.5 µM]"},
      {"molecule": "CCCCCCCCCOC(C)=O", "activity change, negative = cytotoxicity": "5.56%"},
      {"molecule": "O=C(O)c1cccc(O)c1", "activity change, negative = cytotoxicity": "-4.09%"},
      {"molecule": "CC(CCO)CCc1ccccc1", "note": "(configuration not stated)", "activity change, negative = cytotoxicity": "1.74%"},
      {"molecule": "Oc1cc(O)c(Cl)cc1Cl", "activity change, negative = cytotoxicity": "3.97%"},
      {"molecule": "CCCCC(CC)COC(=O)COc1ccc(Cl)cc1C", "note": "(configuration not stated)", "activity change, negative = cytotoxicity": "7.15%"},
      {"molecule": "CC(=O)N(c1onc(C)c1C)S(=O)(=O)c1ccc(N)cc1", "activity change, negative = cytotoxicity": "0.228% [at 42.5 µM]"},
      {"molecule": "CC1(C)C(=O)N(Br)C(=O)N1Cl", "activity change, negative = cytotoxicity": "-5.1%"},
      {"molecule": "O=C(/C=C/c1ccccc1)OCCCc1ccccc1", "activity change, negative = cytotoxicity": "0.157%"},
      {"molecule": "CCCOC(=O)c1ccc(C(=O)OCCC)nc1", "activity change, negative = cytotoxicity": "3%"},
      {"molecule": "CC1(C)O[C@@H]2C[C@H]3[C@@H]4CCC5=CC(=O)C=C[C@]5(C)[C@H]4[C@@H](O)C[C@]3(C)[C@]2(C(=O)CO)O1", "activity change, negative = cytotoxicity": "-7.92% [at 42.5 µM]"},
      {"molecule": "O=C1NCCN1", "activity change, negative = cytotoxicity": "-8.9%"},
      {"molecule": "CCCC(=O)O[C@]1(C(=O)COC(=O)CC)CC[C@H]2[C@@H]3CCC4=CC(=O)CC[C@]4(C)[C@H]3[C@@H](O)C[C@@]21C", "activity change, negative = cytotoxicity": "1.26% [at 19 µM]"},
      {"molecule": "O=C(O)c1ccc(CO)o1", "activity change, negative = cytotoxicity": "3.61%"},
      {"molecule": "CCCCCCOC(=O)C(C)C", "activity change, negative = cytotoxicity": "-1.1%"},
      {"molecule": "CC1=C(C=O)C(C)(C)CCC1", "activity change, negative = cytotoxicity": "4.55%"},
      {"molecule": "CC(=O)OCC(=O)[C@@]12OC(C)(C)O[C@@H]1C[C@H]1[C@@H]3C[C@H](F)C4=CC(=O)C=C[C@]4(C)[C@@]3(F)[C@@H](O)C[C@@]12C", "activity change, negative = cytotoxicity": "9.05% [at 42.5 µM]"},
      {"molecule": "CC1CC(O)CC(C)(C)C1", "note": "(configuration not stated)", "activity change, negative = cytotoxicity": "-2.96%"},
      {"molecule": "CN1CCCN=C1/C=C/c1cccs1", "activity change, negative = cytotoxicity": "4.92% [at 42.5 µM]"},
      {"molecule": "Cc1cc(OI)c(C(C)C)cc1-c1cc(C(C)C)c(OI)cc1C", "activity change, negative = cytotoxicity": "2.35% [at 42.5 µM]"},
      {"molecule": "NCC1CCCC(CN)C1", "note": "(configuration not stated)", "activity change, negative = cytotoxicity": "-4.08%"}
    ]}
  ]
}
